Laboratory results from PubChem BioAssay AID686978 (National Center for Advancing Translational Sciences (NCATS), 2013).
Several values for one entry are separate records, joined by “and”; a condition that tells them apart may be missing. Identical values can stand only once. The campaign covered roughly 420,000 compounds. About 64,000 (15%) were called active. Not shown: some 27% with an inconclusive outcome. Calls follow the shape of the dose curve; as a rule, active = well fitted inhibition curve with a large enough effect; inconclusive = small, poorly fitted or top-dose-only effect; inactive = flat fitted curve, though single readings scatter. Only a sample is shown. A call without a number means that no potency is given here.

Assay: qHTS for Inhibitors of human tyrosyl-DNA phosphodiesterase 1 (TDP1): qHTS in cells in absence of CPT; also: nearly all actives have a fitted effect of over 55% in size
Conditions: DT40 Tdp1-/- hTDP1 cells, no CPT, ATP luminescence, 48 h; activity change, negative = growth inhibition: at 46.2 µM (top of the series)
Method in brief: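 Chicken DT40 Tdp1-/- cells stably complemented with human TDP1 were seeded at 400 cells/well with DMSO in place of 20 nM camptothecin. After compound pinning, cells grew at least 48 hr at 37 °C; viability read by CellTiter-Glo luminescence.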
Potency is read from the fitted curve at half-maximal effect.

SMILES	Potency
NNC(=O)C1CC(O)CN1S(=O)(=O)c1ccc(Cl)cc1 (stereo not given)	inactive
O=C(CSc1ccccc1)Nc1cc(Cl)ccc1Oc1ccccc1	inactive
O=C(O)C1=CCCN(CCON=C(c2ccccc2)c2ccccc2)C1	inactive
COc1ccc(NC2CC(=O)N(C)C2=O)cc1 (stereo not given)	inactive
Cc1ccc(S(=O)(=O)N2CCN(C(=O)N3CCOCC3)CC2)c(C)c1	inactive
CC(=O)c1cccc(NC(=O)CN2C(=O)c3cccnc3Oc3ccc(Cl)cc32)c1	13 µM (active)
COc1ccc(C2CC(=O)C=C(NCC3CCCO3)C2)cc1 (stereo not given)	inactive
O=C(Nc1ccc(N2CCOCC2)nc1)c1c(F)cccc1F	inactive
Cc1nc2ccn(Cc3cccs3)c(=O)c2cc1C(=O)NCc1ccc(Cl)cc1	16.4 µM (active)
O=C(CSc1n[nH]c(-c2ccccc2)n1)N1CCCCC1	inactive
CCCCCC(=O)Nc1ccc(S(=O)(=O)Nc2ccc(Cl)nn2)cc1	inactive
Cc1ccc(S(=O)(=O)N(C)C)cc1NC(=O)COC(=O)c1c(C)noc1C	inactive
O=C(O)CC(c1ccccc1F)N1Cc2ccccc2C1=O (stereo not given)	inactive
CCOC(=O)C1(Cc2cccc(OC)c2)CCCN(C(=O)CCSC)C1 (stereo not given)	inactive
NC(=O)C[C@@H]1NC(=O)CNC(=O)c2cc([N+](=O)[O-])cc(I)c2NCCC(C(N)=O)NC1=O (stereo not given in full)	inactive
CN(CC(=O)O)C(=O)c1ccccc1	inactive
COc1cc(OC)c(NC(=O)c2ccc(Br)o2)cc1Cl	inactive
O=C(O)c1ccc(-n2cccc2)cc1O	inactive
COc1ccc(S(=O)(=O)NCC(c2ccco2)N2CCOCC2)cc1 (stereo not given)	inactive
O=C(C1CCCO1)N1CCN(S(=O)(=O)c2ccc(Br)cc2)CC1 (stereo not given)	inactive
CSc1ccc(NC(=O)/C=C/C(=O)O)cc1	inactive
CC1Cc2ccccc2N1C1=CC(=O)CC(C)(C)C1 (stereo not given)	inactive
O=C(O)COCC(=O)NCc1csc2ccc(Cl)cc12	inactive
Cc1ccc(OCC(=O)NCCCNC(=O)c2ccco2)cc1C	inactive
CCCC(NS(=O)(=O)c1ccc(OC)cc1)C(=O)O (stereo not given)	inactive

SMILES	Potency
Cn1cnc2c1c(=O)n(Cc1ccccc1C#N)c(=O)n2C	inactive
COc1cccc(OC)c1C(=O)Nc1nnc(C(C)C)s1	inactive
COc1cccc(COc2ccc(N(C)S(=O)(=O)c3ccccc3)cc2)c1	16.4 µM (active)
CCOc1ccccc1C(=O)Nc1ccc(S(=O)(=O)N2CCCCC2c2cccnc2)cc1 (stereo not given)	18.4 µM (active)
CCCCCn1c(CCNC(=O)c2ccc(F)cc2)nc2ccccc21	18.4 µM (active)
Cc1cc(C)n(CC(C)NCc2c(C(=O)N3CCOCC3)nc3c(C)cccn23)n1 (stereo not given)	inactive
COc1cccc(CN(C)C(=O)CC[C@H]2O[C@@H](n3cnc4c(NC(=O)c5ccccc5)ncnc43)[C@H](O)[C@@H]2O)c1	inactive
O=C1CC(c2ccccc2)C(c2ccccc2)=NN1 (stereo not given)	inactive
Cc1nnc(C)c2c(C)n(N)c(C)c12	inactive
COC(=O)c1c(NC(=O)COc2ccc(Cl)cc2Cl)sc2c1CC(C)(C)NC2(C)C	8.2 µM (active)
CCN(CC(=O)NC(=O)NCc1ccccc1)Cc1nc2ccccc2c(=O)[nH]1	inactive
CS(=O)(=O)N1CCc2nc(-c3ccccc3)sc2C1	inactive
O=C(N/N=C/c1c(Cl)[nH]c2ccccc12)c1sc2ccccc2c1Cl	13 µM (active)
O=C(COC(=O)C1CC2CCCC(C1)C2=O)NC(=O)c1ccccc1 (stereo not given)	inactive
COc1ccc(C(CCNCc2ccccc2F)c2ccc(F)cc2)cc1 (stereo not given)	13 µM (active)
Cc1cc(C)cc(C(=O)NCC(=O)OCC(=O)N2CCCCC2)c1	inactive
Cc1ccc(OCc2nnc(NC(=O)OCC(C)C)s2)cc1	inactive
Cc1ccc(NC(=O)CS(=O)CC(=O)N(c2ccccc2)C(C)C(=O)NC2CCCC2)cc1 (stereo not given)	inactive
COc1ccc(CCNC(=O)c2ccc(-n3c(C)cc4c3CCCC4)cc2)cc1OC	18.4 µM (active)
Cc1oc2cc3oc(=O)ccc3cc2c1C	inactive
COCc1nnc(NC(=O)c2ccc3c(c2)OCO3)s1	inactive
Cc1c(NC(=O)c2coc(=O)c(Br)c2)c(=O)n(-c2ccccc2)n1C	4.11 µM (active)
Fc1ccccc1OCCCCn1cncn1	inactive
COc1ccc(N2CCN(CCNC(=O)Nc3cc(Cl)ccc3Cl)CC2)cc1	inactive
COc1ccc(-c2csc3nc(-c4ccccc4F)oc(=O)c23)cc1OC	16.4 µM (active)

SMILES	Potency
c1ccc(C[C@H]2CNCCN2CCC23CC4CC(CC(C4)C2)C3)cc1	10.3 µM (active)
COc1ccc2[nH]c(=O)c(CN(Cc3nnnn3CCc3ccccc3)CC3CCCO3)cc2c1 (stereo not given)	9.2 µM (active)
Cc1cnc(NC(=O)CSc2nnc(-c3ccccc3)n2Cc2ccccc2)s1	inactive
O=C(NCc1cccs1)C(=O)NCC1OCCCN1S(=O)(=O)c1ccc(F)cc1 (stereo not given)	inactive
N#Cc1ccc(C(=O)Nc2cccc3cccnc23)c(F)c1	inactive
CC(=O)c1cccc(NC(=O)C2CCCN2S(=O)(=O)c2cccc3nsnc23)c1 (stereo not given)	inactive
OC(COc1ccc2ccccc2c1)CN1CCOCC1 (stereo not given)	inactive
Cc1c(C)c2c(OCC(=O)N[C@@H](C(=O)O)c3ccccc3)cc3c(c2oc1=O)CCC(C)(C)O3	inactive
C[C@H]1CN([C@@H](C)CO)C(=O)CCCn2cc(nn2)CO[C@@H]1CN(C)C(=O)Nc1ccccc1	inactive
Cc1cc(C)cc(N(CC(=O)NC2CCCC2)C(=O)CCC(=O)Nc2nccs2)c1	inactive
Cc1ccc2[nH]c3c(=O)n(Cc4ccccn4)cnc3c2c1	inactive
CC(=O)Nc1c(C)nn(-c2ccccc2)c1N1CCC(C(=O)Nc2cc(Cl)ccc2C)CC1	inactive
CC1(C)CC(=O)C=C(c2cccc3c2Oc2ccccc2S3)C1	inactive
Cc1oc(-c2ccccc2F)nc1CN1CCC(C(=O)NCCc2ccc(Cl)cc2)CC1	16.4 µM (active)
Cc1ccc(CC2CC(=O)N(c3ccc4c(c3)OCCO4)C2=O)cc1 (stereo not given)	inactive
CN(CCC1CCOCC1)C(=O)CC1C(=O)NCCN1Cc1cccc(F)c1 (stereo not given)	inactive
COc1cc(C(=O)Nc2ncccc2C)ccc1OCC(=O)N1CCOCC1	inactive
O=C(O)CCCC(=O)Nc1ccccc1-n1ccnc1	inactive
COc1ccc(NC(C)=O)cc1NC(=O)CN1CCN(c2ccccn2)CC1	inactive
CCOc1ccc(NC(=O)C2CC(=O)N=C(N)S2)cc1 (stereo not given)	inactive
C/C(=N\NC(=O)c1ccccc1C)c1ccc(N2CCOCC2)cc1	inactive
COc1ccc(N(C)C(=O)CCS(=O)(=O)c2cccc3nsnc23)cc1	inactive
O=C(NC1Cc2ccccc2C1)c1cc(COc2cccc(C(F)(F)F)c2)on1	inactive
CCC(=O)Oc1cccc(C(=O)Nc2ccc(-c3nnc(-c4ccco4)o3)cc2)c1	5.8 µM (active)
CCOc1ccc(N2C(=O)CC(N(O)c3ccccc3)C2=O)cc1 (stereo not given)	inactive

SMILES	Potency
CCCOC(=O)C1=C(C)NC2=C(C(=O)C(C(=O)OC)C(C)C2)C1c1ccc(N(C)C)cc1 (stereo not given)	inactive
Cc1ccc2occ(/C=N/NC(=O)c3ccccc3C)c(=O)c2c1	14.6 µM (active)
O=C(NC(Cc1ccc(O)cc1)C(=O)O)/C(=C/c1ccccc1)NC(=O)c1ccccc1 (stereo not given)	inactive
O=C(c1ccc(O)cc1)c1ccc(C(=O)O)c(C(=O)O)c1	inactive
O=C(Nc1ccc2cn[nH]c2c1)c1ccc(S(=O)(=O)N2CCOCC2)cc1	inactive
O=C(COC(=O)CCC(=O)c1cccs1)NCc1ccco1	inactive
COc1ccccc1C(=O)N[C@@H]1c2ccccc2C2(CCN(C(=O)c3csnn3)CC2)[C@H]1OC	inactive
CC[C@]1(O)C[C@@H]2CN(CCc3c([nH]c4ccccc34)[C@@](C(=O)OC)(c3cc4c(cc3OC)N(C)[C@H]3[C@@](O)(C(=O)OC)[C@H](OC(C)=O)[C@]5(CC)C=CCN6CC[C@]43[C@@H]65)C2)C1	51.7 nM (active) and 59.6 nM (active) and 82 nM (active)
CCN1CCN(C(=O)N(Cc2ccc(Cl)cc2)S(=O)(=O)c2ccc(C)cc2)CC1	inactive
COc1ccc(C(=O)Nc2ccc3nc(N4CCCCC4)cc(C)c3c2)cc1OC	14.6 µM (active) and 16.4 µM (active)
CCOc1ccc(CCNC(=O)c2cc3c(=O)n(C)c4ccccc4c3n2C)cc1	14.6 µM (active)
Cc1ccc(C)c(NC(=S)NNC(=O)c2csc(C)c2)c1	18.4 µM (active)
COc1ccc(NC(=S)NCCN2CCC(C)CC2)cc1	inactive
Cc1ccc(NC(=O)c2cc(S(=O)(=O)NCCC3=CCCCC3)ccc2F)cc1C	25.9 µM (active)
O=C(Nc1cccc2cccnc12)c1cccc(Cl)c1	inactive
CCc1cccc(C)c1NC(=O)CSc1nnc(-c2ccco2)n1N	inactive
O=c1[nH]c(-c2cccs2)nc2ccccc12	inactive
CCOc1cc(/C=N/NC(=O)c2ccc(CSc3nncn3C)cc2)ccc1OCC(=O)N1CCOCC1	inactive
COc1cc(/C=N/N=C(\N)c2nonc2N)cc(OC)c1OC	inactive
CN(C)S(=O)(=O)c1ccc(C(=O)NCC2(N3CCOCC3)CCCCC2)cc1	inactive
COc1ccccc1CCNC(=O)c1cccn1-c1nnc(N2CCCCC2)s1	1.64 µM (active)
COc1ccccc1S(=O)(=O)c1c(C)cc(C)[nH]c1=O	inactive
O=C(Nc1ncc2c(n1)-c1ccccc1OC2)c1ccc(Cl)cc1	inactive
COc1ccccc1-c1nnc(SCC(=O)Nc2cc(C)on2)o1	inactive
COc1ccc(C(=O)NC(=S)Nc2ccc(Cl)cn2)cc1OC	inactive
